Assay outcomes (PubChem)
Compounds with a hit are over-represented: about 21% of the library has one in this group of screens.
DRD3 agonist: D3 dopamine receptor (human) agonism; max activation, %; D3R DiscoveRx beta-arrestin cells, luminescence, 90 min; P35462; 0.58% of 410,000 active; in the data active = max activation above about 30%
Target sequence (P35462 whole entry, looked up): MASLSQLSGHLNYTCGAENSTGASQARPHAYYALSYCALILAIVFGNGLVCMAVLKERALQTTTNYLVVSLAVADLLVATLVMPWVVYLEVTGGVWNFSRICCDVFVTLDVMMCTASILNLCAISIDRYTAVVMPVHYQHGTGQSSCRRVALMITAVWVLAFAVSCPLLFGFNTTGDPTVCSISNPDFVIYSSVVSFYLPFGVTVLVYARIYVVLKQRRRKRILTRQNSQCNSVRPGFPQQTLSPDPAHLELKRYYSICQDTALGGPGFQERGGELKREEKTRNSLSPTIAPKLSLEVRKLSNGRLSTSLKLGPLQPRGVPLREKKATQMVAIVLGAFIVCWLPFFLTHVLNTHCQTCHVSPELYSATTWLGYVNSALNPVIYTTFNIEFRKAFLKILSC
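Agonist mode: compounds and dopamine controls were applied to plated cells for 90 min at 37 degrees C after an overnight attachment at 1500 cells/well. Luminescent read-out followed 30 - 60 minutes at room temperature with DiscoveRx detection reagent.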
ClpP mod: qHTS Assay for Activators of ClpP | 1.9% of 340,000 active | Potency, µM (highest dose often 57.5 µM) | ATP-dependent Clp protease proteolytic subunit (Bacillus subtilis (strain 168)), P80244 | purified B. subtilis ClpP, FRET peptide cleavage, 20 min | AID 651965, 2013; active = well fitted falling curve with a large enough effect; inconclusive = small, poorly fitted or top-dose-only effect; inactive = no such curve, though single readings can be large or run the other way; note: the source files actives as falling curves though it sought activators and does not explain the sign; nearly all actives have a fitted effect of over 65% in size
Target sequence (P80244 whole entry, looked up): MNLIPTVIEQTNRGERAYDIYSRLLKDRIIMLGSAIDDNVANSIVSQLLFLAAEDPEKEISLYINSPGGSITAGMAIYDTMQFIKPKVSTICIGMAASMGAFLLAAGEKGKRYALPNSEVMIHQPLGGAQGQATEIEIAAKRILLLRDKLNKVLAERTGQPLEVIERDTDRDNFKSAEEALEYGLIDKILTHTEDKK
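FRET quenching reversal measured ClpP activation: 10 microg/mL B. subtilis ClpP at pH 8 with the FRET-FV decapeptide, read at 430 nm after 320 nm excitation. The 20-min minus 0-min signal was scaled between DMSO/no-enzyme wells and ADEP (5.8 microM final).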
DRD3 antagonist: blocks the human D3 dopamine receptor; AID 652054; max response, negative = inhibition, %; D3R cells, DiscoveRx beta-arrestin luminescence, antagonist mode; active compounds read low; 2.5% of 360,000 active; in the data active = max response below about -50%; inconclusive = no clear call, values can overlap the other calls
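Cells plated overnight at 1500 cells/well, then exposed to library compounds with dopamine controls for 90 minutes at 37 degrees C. DiscoveRx reagent added for 30–60 minutes at room temperature; luminescence read, quantitative HTS format.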
IL1B secr inh: inhibitors of inflammasome signaling (IL-1 beta secretion); THP-1 LPS/ATP IL-1B secretion, AlphaLISA, 16 h; active compounds read low; activity change, % at 57.5 µM; 4.7% of 360,000 active; in the data active = activity change below about -50%; inconclusive = mostly about -30% to -49%
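Secreted IL-1B measured by AlphaLISA bead assay after 16 h compound exposure of THP-1 cells; compounds (final up to 57.5 uM) added 1 h before LPS (250 ng/mL) and ATP (1.25 mM) stimulation; lower signal means less secretion.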
TDP1 cell CPT: growth inhibition of DT40 Tdp1-/-;hTDP1 cells with camptothecin (screen for TDP1 inhibitors); chicken DT40 Tdp1-/-;hTDP1 cells + 20 nM CPT, ATP luminescence, 48 h; Potency, µM (top dose mostly 46.2 µM), most hits filed as inhibitors; 12% of 420,000 active; note: nearly all actives have a fitted effect of over 55% in size
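Chicken DT40 Tdp1-/- cells stably complemented with human TDP1 were seeded at 400 cells/well in medium containing 20 nM camptothecin, exposed to pin-transferred compounds, and grown at 37 °C for at least 48 hr. Viability was read as ATP luminescence.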
DT40 TDP1 no CPT: qHTS for Inhibitors of human tyrosyl-DNA phosphodiesterase 1 (TDP1): qHTS in cells in absence of CPT; DT40 Tdp1-/- hTDP1 cells, no CPT, ATP luminescence, 48 h; Potency, µM (top dose mostly 46.2 µM), usual class: inhibitors; 15% of 420,000 active; note: nearly all actives have a fitted effect of over 55% in size
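A cellular qHTS used chicken DT40 cells lacking endogenous Tdp1 but carrying stably transfected human TDP1. Compounds were applied without camptothecin, and cell growth kinetics were judged by ATP-dependent luminescence after ≥48 hr.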
A number is an active result; [ ] = remark or other dose. Unless noted, calls come from the whole dose curve; as a rule, active = well fitted inhibition curve with a large enough effect; inconclusive = small, poorly fitted or top-dose-only effect; inactive = flat fitted curve, though single readings scatter.

O=C(c1cccc(S(=O)(=O)NCc2ccccc2)c1)N1CCN(c2ccccc2Cl)CC1 was read as DRD3 agonist inactive, ClpP mod inactive, DRD3 antagonist inactive, IL1B secr inh inactive, TDP1 cell CPT 15µM and DT40 TDP1 no CPT inconclusive.
`Cc1noc(C)c1COc1ccc(CC(=O)NCc2ccccc2)cc1` gave DRD3 agonist inactive, ClpP mod inactive, DRD3 antagonist inactive, IL1B secr inh inactive, TDP1 cell CPT 0.651µM and DT40 TDP1 no CPT 0.517µM.
For O=c1[nH]cc(C#Cc2ccccc2)c2ncncc12 the results were ClpP mod inactive, TDP1 cell CPT inactive and DT40 TDP1 no CPT inactive.
For Nc1cccc2c(O)cccc12 the results were DRD3 agonist inactive, ClpP mod inactive, DRD3 antagonist inactive, IL1B secr inh inactive, TDP1 cell CPT inactive and DT40 TDP1 no CPT inactive.
For O=C(CSc1nc2c(c(=O)[nH]1)CCCC2)Nc1ccccc1C(F)(F)F the results were DRD3 agonist inactive, ClpP mod inactive, TDP1 cell CPT inactive and DT40 TDP1 no CPT inactive.
`CSc1ccc(CN(C)Cc2cc(=O)oc3c(C)c(C)ccc23)cc1` gave DRD3 agonist inactive, ClpP mod inactive, DRD3 antagonist inactive, IL1B secr inh inactive, TDP1 cell CPT 21µM and DT40 TDP1 no CPT inconclusive.
O=C(CCC(=O)N(CC(=O)NC1CCCCC1)CC1CCCO1)Nc1nccs1 (stereo not drawn) was read as DRD3 agonist inactive, DRD3 antagonist inactive, IL1B secr inh inactive, TDP1 cell CPT inactive and DT40 TDP1 no CPT inactive.
`COc1cc(C(=O)Nc2cc(OC)c(OC)c(OC)c2)ccc1OCc1c(C)noc1C` gave DRD3 agonist inactive, ClpP mod inactive, DRD3 antagonist inactive, IL1B secr inh inactive, TDP1 cell CPT inconclusive and DT40 TDP1 no CPT inconclusive.
`Cc1ccc2cc3c(N)c4c(C)ccc(C)c4nc3nc2c1` gave DRD3 agonist inactive, ClpP mod inactive, DRD3 antagonist inactive, IL1B secr inh inactive, TDP1 cell CPT inconclusive and DT40 TDP1 no CPT inconclusive.
Screening Cc1ccc(-c2cc(C(=O)NCCCn3ccnc3)c3ccccc3n2)s1 returned DRD3 agonist inactive, ClpP mod inconclusive, DRD3 antagonist inactive, IL1B secr inh inactive, TDP1 cell CPT inactive and DT40 TDP1 no CPT inactive.
`CCCCCc1cc(=O)oc2c(C(CCN3CCCCC3)c3ccc(OC)cc3)c(OC)cc(OC)c12` (stereo not drawn) gave DRD3 agonist inactive, ClpP mod inactive, DRD3 antagonist inconclusive, IL1B secr inh inconclusive, TDP1 cell CPT inconclusive and DT40 TDP1 no CPT 16µM.
For Cc1ccc(Cn2c(C(=O)O)c(CNCCc3cccs3)c3ccc(C)cc32)cc1 the results were DRD3 agonist inactive, ClpP mod inactive, TDP1 cell CPT inconclusive and DT40 TDP1 no CPT inactive.
`O=Cc1cn(-c2ccccc2)nc1-c1cc2c(ccc3ccccc32)oc1=O` gave DRD3 agonist inactive, ClpP mod 5.62µM, DRD3 antagonist inactive, IL1B secr inh inactive, TDP1 cell CPT inactive and DT40 TDP1 no CPT inactive.
For CC(=O)Nc1ccc(Nc2nc3ccc(C)cc3n3nnnc23)cc1 the results were DRD3 agonist inactive, ClpP mod inactive, TDP1 cell CPT 6.5µM and DT40 TDP1 no CPT 6.5µM.
For CON(C)c1nc(OCCNC(=O)COc2ccc(Cl)cc2C)nc(N(C)C)n1 the results were DRD3 agonist inactive, ClpP mod inactive, DRD3 antagonist inactive, IL1B secr inh inactive, TDP1 cell CPT 8.2µM and DT40 TDP1 no CPT 8.2µM.
For CCOC(=O)C1CCN(C(=O)Cn2c(=O)oc3cc(S(=O)(=O)N4CCCC4)ccc32)CC1 the results were DRD3 agonist inactive, ClpP mod inactive, DRD3 antagonist inactive, IL1B secr inh inactive, TDP1 cell CPT inactive and DT40 TDP1 no CPT inactive.
For O=C(NCCc1ccccc1)c1ccc(CS(=O)(=O)Cc2ccccc2F)o1 the results were DRD3 agonist inactive, ClpP mod inactive, DRD3 antagonist inactive, IL1B secr inh inactive, TDP1 cell CPT inactive and DT40 TDP1 no CPT inconclusive.
Screening CC1(C(=O)NCCC#N)CCN1C(=O)Cc1ccc(-c2ccccc2)cc1 (stereo not drawn) returned DRD3 agonist inactive, ClpP mod inactive, DRD3 antagonist inactive, IL1B secr inh inactive, TDP1 cell CPT inconclusive and DT40 TDP1 no CPT inconclusive.
For CCc1cc2c(-c3ccccc3)cc(=O)oc2cc1OC(C)C(=O)O (stereo not drawn) the results were DRD3 agonist inactive, ClpP mod inactive, DRD3 antagonist inactive, IL1B secr inh inactive, TDP1 cell CPT inactive and DT40 TDP1 no CPT inactive.
Screening CC(OC(=O)c1ccc(O)cc1)C(=O)Nc1cc(C(F)(F)F)ccc1Cl (stereo not drawn) returned DRD3 agonist inactive, DRD3 antagonist inactive, IL1B secr inh inactive, TDP1 cell CPT inconclusive and DT40 TDP1 no CPT inconclusive.
CN(C1CCCCC1)S(=O)(=O)c1ccc2c(c1)c(=O)c(C(=O)NCc1ccc(Cl)cc1)cn2C was read as DRD3 agonist inactive, ClpP mod inactive, TDP1 cell CPT inactive and DT40 TDP1 no CPT inconclusive.
For S=C(NCc1ccccc1)Nc1ccc(Oc2ccccc2)cc1 the results were DRD3 agonist inactive, ClpP mod inactive, DRD3 antagonist inactive, IL1B secr inh inactive, TDP1 cell CPT inactive and DT40 TDP1 no CPT inconclusive.
COc1cccc(C(=O)Nc2nnc(S(=O)(=O)N(C)Cc3ccc(F)cc3)s2)c1 was read as DRD3 agonist inactive, ClpP mod inactive, DRD3 antagonist inactive, IL1B secr inh inactive, TDP1 cell CPT inactive and DT40 TDP1 no CPT inactive.
`COc1ccc(CC(N)c2csc(Nc3ccc(S(C)(=O)=O)cc3)n2)cc1` (stereo not drawn) gave DRD3 agonist inactive, ClpP mod inactive, DRD3 antagonist inactive, IL1B secr inh inactive, TDP1 cell CPT inconclusive and DT40 TDP1 no CPT 23.1µM.
Screening O=C1CCC(C(=O)N2CCCCO2)CN1Cc1ccc(Cl)cc1 (stereo not drawn) returned DRD3 agonist inactive, ClpP mod inactive, DRD3 antagonist inconclusive, IL1B secr inh inactive, TDP1 cell CPT inactive and DT40 TDP1 no CPT inactive.
`Cc1ccc(C)c(Nc2nn3c(=O)c4ccc(C(=O)NCCC5=CCCCC5)cc4nc3s2)c1` gave DRD3 agonist inactive, ClpP mod inactive, TDP1 cell CPT 6.5µM and DT40 TDP1 no CPT 7.3µM.
For O=[N+]([O-])c1ccc(C2CC(c3ccccc3)=Nc3ccccc3S2)cc1 (stereo not drawn) the results were DRD3 agonist inactive, ClpP mod inactive, DRD3 antagonist inactive, IL1B secr inh inactive, TDP1 cell CPT inconclusive and DT40 TDP1 no CPT 21µM.
For CCCCOc1ccc(CNC(=O)c2cccc(NC(=O)N3CCSc4ncccc43)c2)cc1 the results were DRD3 agonist inactive, ClpP mod inactive, TDP1 cell CPT inconclusive and DT40 TDP1 no CPT 16µM.
Screening Cn1c(/C=N/NC(=O)c2ccccc2)nc2ccccc21 returned DRD3 agonist inactive, ClpP mod inactive, DRD3 antagonist inactive, IL1B secr inh inactive, TDP1 cell CPT inconclusive and DT40 TDP1 no CPT 26µM.
Screening CC[C@H](NC(C)C)[C@H](O)c1ccc(O)c2[nH]c(=O)ccc12 returned DRD3 agonist 45, TDP1 cell CPT inactive and DT40 TDP1 no CPT inactive.
